In PubChem BioAssay AID1159580 (chemical genetic matrix, 2015):
Several values for one entry are separate records, joined by “and”; a condition that tells them apart may be missing. Equal entries are not always repeated. About 2,000 (36%) of roughly 5,500 compounds were called active. Not shown: some 18% with an inconclusive outcome. Cut-off read from the data, not from the text of the source: active = normalized growth mostly below about 0.91 (no sharp cut-off); inconclusive = no clear call, values can overlap the other calls; inactive = mostly above about 0.92. The list shows a part of the results.

Assay: chemical genetic growth profiling, strain panel (AID 1159580);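 note: tested at 20 µM; growth read once vehicle control cultures reached saturation at 30 °C; 1 = growth at the plate median or of vehicle wells; lower values mean less growth of the strain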
Conditions: S. cerevisiae deletion strains, growth OD

Measured: normalized growth

O=C(O)CCC(=O)OC[C@@H](NC(=O)C(Cl)Cl)[C@H](O)c1ccc([N+](=O)[O-])cc1
inactive: locus YAL021C, strain ccr4, active compounds read low 0.99 | locus YAL026C, strain drs2, active compounds read low 0.993 | locus YAL030W, strain snc1, active compounds read low 0.981 | locus YBL061C, strain skt5, active compounds read low 0.971 | locus YBR009C, strain hhf1, active compounds read low 0.956 | locus YBR021W, strain FUR4, active compounds read low 1.02 | locus YBR023C, strain chs3, active compounds read low 0.976 | locus YBR171W, strain sec66, active compounds read low 0.962 | locus YBR229C, strain ROT2, active compounds read low 0.951 | locus YBR231C, strain swc5, active compounds read low 1 | locus YBR279W, strain paf1, active compounds read low 0.989 | locus YCL011C, strain gbp2, active compounds read low 0.942 | locus YCL016C, strain dcc1, active compounds read low 0.953 | locus YCL029C, strain bik1, active compounds read low 0.986 | locus YCL061C, strain MRC1, active compounds read low 0.981 | locus YCL069W, strain vba3, active compounds read low 0.982 | locus YCR088W, strain abp1, active compounds read low 0.986 | locus YDL005C, strain med2, active compounds read low 0.984 | locus YDL035C, strain GPR1, active compounds read low 0.974 | locus YDL040C, strain nat1, active compounds read low 0.996 | locus YDL074C, strain BRE1, active compounds read low 0.98 | locus YDL101C, strain DUN1, active compounds read low 0.995 | locus YDL134C, strain PPH21, active compounds read low 0.964 | locus YDL185W, strain tfp1, active compounds read low 0.96 | locus YDL192W, strain arf1, active compounds read low 0.979 | locus YDR001C, strain nth1, active compounds read low 0.975 | locus YDR069C, strain doa4, active compounds read low 1.01 | locus YDR101C, strain arx1, active compounds read low 0.963 | locus YDR137W, strain rgp1, active compounds read low 0.963 | locus YDR150W, strain NUM1, active compounds read low 0.982 | locus YDR159W, strain sac3, active compounds read low 0.997 | locus YDR162C, strain NBP2, active compounds read low 0.93 | locus YDR195W, strain ref2 1 | locus YDR297W, strain sur2, active compounds read low 0.964 | locus YDR318W, strain mcm21, active compounds read low 0.99 | locus YDR334W, strain swr1, active compounds read low 0.945 | locus YDR335W, strain msn5, active compounds read low 0.973 | locus YDR388W, active compounds read low 0.983 | locus YDR392W, strain spt3, active compounds read low 0.914 | locus YDR502C, strain sam2, active compounds read low 0.991 | locus YEL003W, strain gim4, active compounds read low 0.982 | locus YEL037C, strain rad23, active compounds read low 0.991 | locus YEL061C, strain CIN8 (second series), active compounds read low 0.987 | locus YEL061C, strain CIN8, active compounds read low 0.988 | locus YER015W, strain faa2, active compounds read low 0.989 | locus YER016W, strain bim1, active compounds read low 0.988 | locus YER110C, active compounds read low 0.964 | locus YER111C, strain swi4, active compounds read low 0.982 | locus YER155C, strain BEM2 (second series), active compounds read low 1.04 | locus YER155C, strain BEM2, active compounds read low 0.989 | locus YER167W, strain BCK2, active compounds read low 0.997 | locus YFR010W, strain ubp6, active compounds read low 0.979 | locus YGL078C, strain dbp3, active compounds read low 0.995 | locus YGL167C, strain pmr1, active compounds read low 0.974 | locus YGL173C, strain kem1, active compounds read low 0.967 | locus YGL227W, strain vid30, active compounds read low 0.977 | locus YGL240W, strain doc1, active compounds read low 1 | locus YGL248W, strain PDE1, active compounds read low 1.01 | locus YGL253W, strain hxk2, active compounds read low 0.968 | locus YGR135W, strain pre9, active compounds read low 1.03 | locus YGR229C, strain SMI1, active compounds read low 0.969 | locus YGR252W, strain gcn5, active compounds read low 1.07 | locus YHR013C, strain ard1, active compounds read low 0.955 | locus YHR027C, strain rpn1, active compounds read low 0.956 | locus YHR030C, strain SLT2, active compounds read low 0.974 | locus YHR079C, strain IRE1 (second series), active compounds read low 0.989 | locus YHR079C, strain IRE1, active compounds read low 0.961 | locus YHR094C, strain hxt1, active compounds read low 0.979 | locus YHR129C, strain ARP1, active compounds read low 0.982 | locus YHR142W, strain chs7, active compounds read low 0.926 | locus YHR200W, strain rpn10, active compounds read low 0.981 | locus YIL066C, strain RNR3, active compounds read low 0.947 | locus YIL073C, strain SPO22, active compounds read low 0.988 | locus YIL125W, strain kgd1, active compounds read low 0.983 | locus YIR030C, strain dcg1, active compounds read low 0.98 | locus YJL092W, strain hpr5, active compounds read low 0.981 | locus YJL095W, strain BCK1 (second series), active compounds read low 0.972 | locus YJL095W, strain BCK1, active compounds read low 1.04 and 0.971 | locus YJL115W, strain asf1, active compounds read low 0.969 | locus YJL129C, strain trk1, active compounds read low 0.968 | locus YJL134W, strain LCB3, active compounds read low 0.982 | locus YJL154C, strain vps35, active compounds read low 0.975 | locus YJL164C, strain tpk1, active compounds read low 0.968 | locus YJL166W, strain qcr8, active compounds read low 0.964 | locus YJL168C, strain set2, active compounds read low 0.983 | locus YJL187C, strain SWE1 (second series), active compounds read low 1 | locus YJL187C, strain SWE1, active compounds read low 0.975
